Source: PubChem BioAssay (National Center for Advancing Translational Sciences (NCATS))
Most compounds without a hit are left out; they make up all but 3.8% or so of the library.
A549 viability: kills or reduces viability of A549 cells in Nrf2 counter-screen | A549 ARE-Fluc cells, CellTiter-Fluor viability, 18-24 h | Potency, µM (titrated, usually from 46 µM), hits mostly inhibitors | 0.16% of 390,000 active | AID 504648
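Cytotoxicity counterscreen: CellTiter-Fluor fluorescence was measured in A549 ARE_Fluc cells after 18-24 h of compound exposure in a concentration series. The subsequent BugLite luminescent read reports ARE-luciferase activity.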
Nrf2 inh: inhibitors of Nrf2 signaling; A549 ARE-Fluc reporter, luciferase luminescence, 18-24 h; Potency, µM (titrated, usually from 46 µM), hits mostly inhibitors; 2.1% of 360,000 active; AID 504444; further: nearly all actives have a fitted effect of over 60% in size
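Nrf2 activity is the BugLite luminescence, read 15 min after reagent at room temperature, following CellTiter-Fluor cytotoxicity readout (30 min, 37C). Compound titrations were applied for 18-24 h to 5000 A549 ARE_Fluc cells/well in 5% FBS OPTI-MEM.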
HepG2 viability: kills HepG2 cells in TGF-b inhibitor counter-screen; HepG2 CAGA-GFP viability, ATP luminescence, 18 h; Potency, µM (doses to about 46.1 µM), most hits filed as cytotoxic; 0.76% of 410,000 active; AID 588856
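CellTiter-Glo luminescence gave cytotoxicity after 18 hours at 37 degrees C. The cells were HepG2 CAGA-GFP in 1% FBS DMEM, stimulated with 500 pg/mL TGF-beta after compound addition. %Activity was normalised to no-cell wells (complete cell-killing) and DMSO (no toxicity), and curves were fitted and classified.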
ATXN2 expr inh: ATXN2 expression inhibition; HEK-293 ATXN2-luciferase reporter, luminescence, 24 h; 0.72% of 360,000 active; Potency, µM (top dose mostly 57 µM), actives largely listed as inhibitors; AID 1745845; further: nearly all actives have a fitted effect of over 55% in size
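qHTS (up to 57 uM final) was run with 24 h compound exposure of reporter cells at 37 °C. Each well was multiplexed: SteadyGlo luminescence measured ATXN2-luciferase expression after a fluorogenic Gly-Phe-AFC viability readout (25 uM final).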
TGFb SMAD3 inh: blocks TGF-b signaling; HepG2 CAGA-GFP TGF-b/SMAD3 reporter, GFP fluorescence, 18 h; TGF-beta stimulated, 500 pg/mL final; Potency, µM (top dose mostly 46.1 µM), usual class: inhibitors; 1.2% of 410,000 active; AID 588855; further: nearly all actives have a fitted effect of over 65% in size
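Inhibition was scored as loss of TGF-beta-induced (500 pg/mL final, 18 hours, 37 degrees C) GFP in HEPG2 cells carrying a CAGA-GFP reporter, in DMEM with 1% FBS. Well GFP was summed per cell; Activity was normalised to unstimulated and stimulated DMSO wells, then concentration-response fitting.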
S2 tox: cell viability loss in ATXN counter-screen; S2 cells (HEK-293 line with an ATXN2-luciferase reporter) viability, CellTiter-Fluor protease fluorescence, 24 h; Potency, µM (top dose mostly 56.7 µM), most hits filed as cytotoxic; 0.49% of 400,000 active; AID 651635; further: nearly all actives have a fitted effect of over 40% in size
Large screens that a line does not name were inactive; ! = not active in a repeat. The call rests on the fitted dose curve; in most records, active means well fitted curve in the direction sought with a large enough effect; inconclusive means small, poorly fitted or top-dose-only effect, or another doubt; inactive means no such curve, though single readings can be large; an effect the other way counts as inactive or inconclusive.

Cc1ccc(Cl)cc1N1CCN(C(=O)CCS(=O)(=O)c2ccc3c(c2)NC(=O)CO3)CC1	Nrf2 inh 16µM, ATXN2 expr inh inconclusive
CCCC(=O)OCCNc1cc(SCc2ccco2)c2nonc2c1[N+](=O)[O-]	A549 viability inconclusive
C=CC(=O)Nc1cccc(Nc2nc(N[C@H]3CC[C@H](N(C)C)CC3)nc3c2ncn3C(C)C)c1	A549 viability 2.6µM, Nrf2 inh 0.58µM, ATXN2 expr inh 1µM, TGFb SMAD3 inh 0.71µM, S2 tox 2µM
O=C(N/C=N/OCc1ccc(Cl)cc1Cl)NOCc1c(Cl)cccc1Cl	Nrf2 inh 26µM, HepG2 viability 18µM, ATXN2 expr inh inconclusive
O=c1[nH]c(=O)n([C@H]2C[C@H](O)[C@@H](CO)O2)cc1F	Nrf2 inh inconclusive, ATXN2 expr inh 7.9µM!, S2 tox inconclusive
CC(NC(=O)CCC(=O)c1ccccc1)c1ccc(F)cc1 (stereo not drawn)	none
O=[N+]([O-])c1cccnc1Sc1ccc(F)cc1	HepG2 viability 7.1µM
CC(C)Oc1ccc2ccccc2c1CNC[C@H]1O[C@@H](n2ccc(N)nc2=O)[C@H](O)[C@@H]1O	none (no result: A549 viability, Nrf2 inh)
Cc1cccc(C)c1NC(=O)c1cccc2c1-c1ccccc1C2=O	Nrf2 inh inconclusive
Cn1c(=O)c2c([nH]c(=O)n2Cc2ccc(Cl)cc2Cl)n(C)c1=O	none
COc1ccc(N(CC(=O)Nc2cc([N+](=O)[O-])ccc2C)S(C)(=O)=O)cc1OC	none
O=C1/C(=N\S(=O)(=O)c2cccs2)C([n+]2ccc(CCCc3ccccc3)cc2)=C([O-])c2ccccc21	TGFb SMAD3 inh 16µM
CCCCn1c(CCC)nc([N+](=O)[O-])c1Sc1ccc(Cl)cn1	Nrf2 inh inconclusive, ATXN2 expr inh inconclusive
O=C(NCc1ccccc1F)C1CCCN1S(=O)(=O)c1ccc(F)cc1 (stereo not drawn)	none
COc1ccc(Cl)cc1NC(=O)c1cc(C)nc2c1c(C)nn2-c1ccccc1	none
Cc1cc(NS(=O)(=O)c2ccc(NC(=O)COc3ccc(Cl)cc3)cc2)nc(C)n1	Nrf2 inh inconclusive
CCS(=O)(=O)c1ncc(Cl)c(C(=O)N2CCN(c3ccc(OC)cc3)CC2)n1	A549 viability inconclusive, Nrf2 inh 21µM, HepG2 viability 11µM (no result: ATXN2 expr inh, TGFb SMAD3 inh, S2 tox)
Cc1c(C)c2c(c(C)c1O)CCC(C)(C(=O)O)O2 (stereo not drawn)	none
O=C1NC(=S)N/C1=C/c1cccn1-c1ccc([N+](=O)[O-])cc1	A549 viability inconclusive, TGFb SMAD3 inh 7.1µM
O=c1cc(C(F)(F)F)[nH]c2c(C(F)(F)F)cccc12	A549 viability inconclusive, Nrf2 inh 18.4µM, ATXN2 expr inh inconclusive, TGFb SMAD3 inh inconclusive, S2 tox inconclusive
O=C(c1ccco1)N1CCN(CCOCCOc2cccc3ccccc23)CC1	none
COc1ccc(/C=N/n2cnn(Cc3ccccc3Cl)c2=S)cc1OC	Nrf2 inh 18µM
Cc1ccc(SCc2[nH]nc3c2C(c2ccco2)C(C#N)=C(N)O3)cc1 (stereo not drawn)	HepG2 viability 13µM, TGFb SMAD3 inh inconclusive
COc1ccc(CNC(=O)C(C)n2nc(C)c3c(C)n(-c4ccc(C)cc4)nc3c2=O)cc1 (stereo not drawn)	Nrf2 inh inconclusive, TGFb SMAD3 inh inconclusive
O=C(N/N=C/c1ccc(O)cc1)c1cccc(C(F)(F)F)c1	none
CCCC[C@H]1CCCO[C@@](C(=O)NCc2cc(C)n(C)n2)(C(F)(F)F)C1	TGFb SMAD3 inh inconclusive (no result: ATXN2 expr inh, S2 tox)
COc1cc(C(CCN2CCCCC2)c2c(OC)cc(OC)c3c(-c4ccccc4)cc(=O)oc23)cc(OC)c1OC (stereo not drawn)	ATXN2 expr inh inconclusive, TGFb SMAD3 inh inconclusive, S2 tox 25.1µM
Cc1ccc(SCC(=O)OCC(=O)N(CCC#N)c2ccccc2)cc1C	none
